For 14 molecules, composite z-score and z-score results are on record in PubChem BioAssay.

Assay [1] is described as follows: compounds binding Alexa647 anti-His antibody – biochemical, small-molecule microarray, 635 nm fluorescence, artefact control for SMM control protein annotation, primary screen (AID 1128).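 Also: score merges feature fluorescence with signal-to-noise for each printed compound spot.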 Conditions: higher = more signal.
Assay [2] concerns Human papillomavirus type 1a E7 protein (residues 1-88). Description: HPV1a E7 small-molecule binders, primary screen, biochemical, small-molecule microarray, residues 1-88, 635 nm (AID 1129). Conditions: small-molecule microarray binding, fluorescence 635 nm; higher = more signal.
In assay [3] the target is Focal adhesion kinase 1 (Homo sapiens) (UniProt Q05397). Description: PTK2 protein binding on printed compound slides – biochemical, small-molecule microarray, 635/667 nm fluorescence, BSA, DTT, primary screen (AID 1130).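 Also: composite of spot emission at 667 nm and signal to noise over triplicate slides.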 Conditions: 635 nm fluorescence, higher = more signal.
Assay [4] has as its system Fibrinogen (Alexa647-labelled). Kind of assay: Alexa647-fibrinogen binding to printed small molecules – biochemical, small-molecule microarray, 635/667 nm fluorescence, artefact control for SMM control-protein annotation, profiling panel (AID 1131).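 Also: z-score merges 667 nm fluorescence with per-spot signal-to-noise over triplicate slides.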 Conditions: fibrinogen-A647 binding fluorescence, higher = more signal.
In assay [5] the target is Follistatin (Homo sapiens) (UniProt P19883). Kind of assay: FST protein binding to printed compounds – biochemical, small-molecule microarray, 635/667 nm fluorescence, primary screen (AID 1132). Conditions: 635 nm fluorescence, higher = more signal.
The target of assay [6] is Fibroblast growth factor 2 (Homo sapiens) (UniProt P09038). Description: basic fibroblast growth factor binding to printed compounds – biochemical, small-molecule microarray, 635/667 nm fluorescence, primary screen (AID 1133). Conditions: FGF2, fluorescence 635/667, higher = more signal.
The nature of assay [7]: JC-1 mitochondrial potential readout, lung cancer cells – cell-based, A549, JC-1 fluorescence, basal, 24 h, 100 nL, profiling panel (AID 1138).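 Also: A549 lung adenocarcinoma cells under basal conditions with no added stimulus; test concentration not given here.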 Conditions: higher = more signal.
The test system of a further assay is Lefty1. Kind of assay: Lefty1 protein binding to printed compounds – biochemical, small-molecule microarray, 635/667 nm fluorescence, primary screen (AID 1139). Conditions: fluorescence 635/667, higher = more signal.
For assay [8], the system named is wheat germ agglutinin (Triticum aestivum), Alexa647-labelled. Kind of assay: Alexa647-WGA lectin binding to printed small molecules – biochemical, small-molecule microarray, 635/667 nm fluorescence, artefact control for SMM control-protein annotation, profiling panel (AID 1140).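 Also: score merges 667 nm feature emission with signal to noise over triplicate slides.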 Conditions: WGA-A647 binding, 635 nm fluorescence, higher = more signal.
Assay [9] deals with Luciferin 4-monooxygenase (Photinus pyralis) (UniProt P08659). Kind of assay: inhibition of purified Photinus pyralis luciferase – biochemical, luminescence, purified enzyme, 2006 set, primary screen (AID 1141).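 Also: cell-free assay with purified firefly luciferase at 100 ng per well in PBS; test concentration not given here.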 Conditions: purified firefly luciferase, SteadyGlo luminescence, 30 min; higher = more signal, called active from +8 up or from −8 down.

Active and inactive are the calls of the source.

Focal adhesion kinase 1 (Homo sapiens), sequence (Q05397 whole entry, looked up): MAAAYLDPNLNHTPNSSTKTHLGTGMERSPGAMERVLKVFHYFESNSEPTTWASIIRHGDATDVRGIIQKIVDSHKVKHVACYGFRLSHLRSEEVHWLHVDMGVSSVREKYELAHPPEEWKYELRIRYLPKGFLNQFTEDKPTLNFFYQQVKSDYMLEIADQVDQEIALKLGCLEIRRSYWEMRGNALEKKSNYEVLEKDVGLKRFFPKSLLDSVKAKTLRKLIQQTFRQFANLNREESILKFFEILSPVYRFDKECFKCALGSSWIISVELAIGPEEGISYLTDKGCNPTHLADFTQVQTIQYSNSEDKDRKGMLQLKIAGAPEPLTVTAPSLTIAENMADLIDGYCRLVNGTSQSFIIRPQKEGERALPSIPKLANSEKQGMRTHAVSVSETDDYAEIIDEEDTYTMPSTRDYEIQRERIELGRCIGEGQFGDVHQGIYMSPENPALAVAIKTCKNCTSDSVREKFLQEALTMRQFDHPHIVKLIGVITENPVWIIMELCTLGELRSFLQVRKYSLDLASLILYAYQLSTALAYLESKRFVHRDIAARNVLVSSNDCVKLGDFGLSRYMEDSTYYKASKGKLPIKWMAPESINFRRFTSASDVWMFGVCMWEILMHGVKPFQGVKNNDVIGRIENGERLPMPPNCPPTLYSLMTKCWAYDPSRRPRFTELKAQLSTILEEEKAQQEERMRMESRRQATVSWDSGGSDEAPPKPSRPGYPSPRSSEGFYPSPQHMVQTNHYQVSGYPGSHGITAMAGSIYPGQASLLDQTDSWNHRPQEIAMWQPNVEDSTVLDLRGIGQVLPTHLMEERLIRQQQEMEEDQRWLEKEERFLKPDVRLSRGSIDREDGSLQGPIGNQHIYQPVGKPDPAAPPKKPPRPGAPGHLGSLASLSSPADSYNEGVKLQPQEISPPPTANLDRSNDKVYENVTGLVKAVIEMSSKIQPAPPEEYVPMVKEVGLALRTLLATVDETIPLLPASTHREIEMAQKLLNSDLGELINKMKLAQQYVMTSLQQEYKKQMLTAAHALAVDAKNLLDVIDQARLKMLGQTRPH
Follistatin (Homo sapiens), sequence (P19883 whole entry, looked up): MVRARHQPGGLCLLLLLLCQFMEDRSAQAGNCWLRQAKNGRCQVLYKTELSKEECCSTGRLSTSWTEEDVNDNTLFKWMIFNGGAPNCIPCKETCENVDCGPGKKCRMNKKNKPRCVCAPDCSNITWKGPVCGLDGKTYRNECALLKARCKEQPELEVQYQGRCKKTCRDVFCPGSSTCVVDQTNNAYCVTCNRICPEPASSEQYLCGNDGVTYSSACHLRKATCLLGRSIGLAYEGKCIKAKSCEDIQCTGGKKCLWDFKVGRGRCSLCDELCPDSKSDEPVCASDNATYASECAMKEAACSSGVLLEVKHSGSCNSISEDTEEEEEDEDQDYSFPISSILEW
Fibroblast growth factor 2 (Homo sapiens), sequence (P09038 whole entry, looked up): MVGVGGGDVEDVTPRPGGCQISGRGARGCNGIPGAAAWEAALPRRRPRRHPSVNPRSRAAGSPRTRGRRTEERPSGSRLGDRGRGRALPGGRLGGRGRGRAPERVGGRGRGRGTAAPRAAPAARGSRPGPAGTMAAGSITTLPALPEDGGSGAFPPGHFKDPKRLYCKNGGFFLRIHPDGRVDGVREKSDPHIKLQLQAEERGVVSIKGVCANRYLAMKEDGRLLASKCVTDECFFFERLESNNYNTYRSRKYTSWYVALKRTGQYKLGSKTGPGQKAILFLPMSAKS
Luciferin 4-monooxygenase (Photinus pyralis), sequence (P08659 whole entry, looked up): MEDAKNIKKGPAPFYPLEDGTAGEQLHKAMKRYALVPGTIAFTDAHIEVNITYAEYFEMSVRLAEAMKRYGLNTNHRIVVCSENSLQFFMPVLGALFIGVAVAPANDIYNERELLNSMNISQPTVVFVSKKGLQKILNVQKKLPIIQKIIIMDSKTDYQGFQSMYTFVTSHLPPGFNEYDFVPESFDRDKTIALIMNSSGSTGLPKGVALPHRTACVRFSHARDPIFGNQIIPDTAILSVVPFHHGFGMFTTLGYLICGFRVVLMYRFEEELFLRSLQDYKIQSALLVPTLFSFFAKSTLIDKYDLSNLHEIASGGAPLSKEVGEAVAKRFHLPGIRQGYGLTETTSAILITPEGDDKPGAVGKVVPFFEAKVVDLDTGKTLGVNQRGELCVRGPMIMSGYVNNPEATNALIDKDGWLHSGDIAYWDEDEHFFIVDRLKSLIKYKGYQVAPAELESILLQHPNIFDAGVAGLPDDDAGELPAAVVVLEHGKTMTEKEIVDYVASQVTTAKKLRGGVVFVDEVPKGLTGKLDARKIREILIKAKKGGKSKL

Take `C[C@H]1NC(=O)C([C@@H](C)OCc2ccccc2)NC(=O)[C@@]23C(=O)N[C@@H](Cc4ccccc4)C2[C@H](C)[C@@]2(C)O[C@H]2C3/C=C/C/C=C\CNC1=O` (stereo not given in full): the composite z-score is 0.296 in assay [1]; -0.728 in [2]; -0.235 in assay [3]; -0.394 in assay [4]; 0.425 in [5]; 0.545 in assay [6]. For the same molecule, the composite z-score was 0.459 in the assay with Lefty1 and -0.682 in assay [8]. Further, the values for the z-score in [7] and in assay [9] were 0.919 and -1.02 (inactive), respectively.
Turning to `C[N+](C)(C)CCCCCCNC(=O)[C@H]1C[C@H]2C(=O)NCC(=O)N2[C@H]1c1cccc(OCCO)c1`, the composite z-score was 3.03 in assay [1]; 0.283 in [2]; -0.27 in assay [3]; 0.0104 in assay [4]; 1.13 in assay [5]; 1.63 in [6]. Besides, the values for the composite z-score (in the assay with Lefty1; in assay [8]) were 1.6 and 0.273, respectively. For the same molecule, the z-score in [7] was -0.883; in assay [9], -0.0987 (inactive).
In the case of `CCCCC(O)C1C=CC2C(=O)NC(=O)C2N1Nc1ccc(Cl)cc1Cl` (stereo not given), the composite z-score in assay [1] is 2.42; in assay [2], 0.32; in [3] it was 0.474; in assay [4], -0.0628; in assay [5], 0.413; in assay [6] it was -0.596. The composite z-score was -0.654 in the assay on Lefty1 and 0.87 in [8]. The z-score is -1.16 in assay [7] and -1.31 (inactive) in assay [9].
In the case of `CC(C)C[C@@H]1NC(=O)[C@H]2C[C@@H](C(=O)NCCCCCCNC(=O)CS)[C@@H](c3ccc(O)cc3)N2C1=O`, the composite z-score stood at 2.26 in assay [1]; 1.22 in [2]; 0.87 in assay [3]; 0.0675 in assay [4]; 1.3 in assay [5]; 1.78 in assay [6]. The composite z-score was found to be 0.543 in the assay on Lefty1 and 0.0059 in assay [8]. Further, the z-score in [7] was -1.02; in assay [9] it was -0.938 (inactive).
As to `[N-]=[N+]=NCc1ccccc1[C@H]1OC(c2ccc(OCCCO)cc2)=N[C@@]1(Cc1ccccc1)C(=O)N1CCOCC1`, the composite z-score in [1] amounted to 1.44; in [2], 1.26; in assay [3] it was 0.46; in assay [4], 0.992; in [5] it was 0.25; in assay [6] it was 1.48. Moreover, the composite z-score in the assay on Lefty1 is -0.155; in assay [8], 0.723. Moreover, the results for the z-score in assay [7] and in assay [9] were 0.343 and -0.372 (inactive), respectively.
With `CC1(C)OC[C@@]23C=C(Br)[C@@H](C[C@H]12)[C@@]1(CO1)C3=O`, the composite z-score in [1] came to 0.424; in [2], 0.62; in assay [3], 0.139; in assay [4], 0.149; in assay [5], 0.369; in assay [6], 0.122. Also, the composite z-score in the assay on Lefty1 was 0.439; in [8] it was 0.0477. The values for the z-score in assay [7] and in assay [9] were 0.582 and -0.0228 (inactive), respectively.
With `C=CCC(OC(C)=O)[C@@H]1[C@@H](N(Cc2cc3ccccc3o2)C(=O)Cc2ccc(OC)cc2)c2cc(OCCCO)ccc2N1C(=O)Cc1ccc(OC)cc1` (stereo not given in full), the composite z-score was 0.69 in assay [1]; -0.406 in [2]; 0.517 in assay [3]; 0.712 in assay [4]; 0.726 in assay [5]; 0.171 in [6]. Further, the composite z-score in the assay with Lefty1 is -0.0035; in [8], 0.67. For the same molecule, the z-score was -0.411 in [7] and 0.244 (inactive) in [9].
Take `O=C1c2ccccc2[C@@]2(Cc3ccccc3N(Cc3ccccc3)C2=O)[C@H](c2ccc(CO)cc2)N1Cc1ccccc1`: the composite z-score in assay [1] is -1.16; in assay [2] it was -1.58; in [3], -0.667; in assay [4], -0.936; in [5] it was -1; in assay [6] it was -1.01. The values for the composite z-score (in the assay with Lefty1; in assay [8]) were -1.09 and 0.168, respectively. Moreover, the z-score is 0.0926 in assay [7] and 0.407 (inactive) in assay [9].
For `NC(=O)[C@@]1(CCS(=O)(=O)c2ccccc2)COC(c2ccc(OCCCO)cc2)=N1`, the composite z-score in assay [1] is 0.329; in assay [2], -0.201; in [3], -0.0683; in [4], 0.294; in assay [5], 0.112; in [6], -0.0653. Moreover, the composite z-score was -0.643 with Lefty1 and 1.05 in [8]. For the same molecule, the z-score in [7] was -0.492; in assay [9], -0.188 (inactive).
Consider `COc1cc2c(cc1O)C(c1ccc(CN3CCCC3)cc1)N(Cc1ccc([N+](=O)[O-])o1)CC2` (stereo not given), for which the composite z-score was 0.27 in assay [1]; -0.96 in [2]; -0.537 in [3]; 0.121 in assay [4]; -0.147 in [5]; 0.253 in [6]. Besides, the composite z-score in the assay on Lefty1 was -0.606; in assay [8] it was 0.522. For the same molecule, the results for the z-score in [7] and in [9] were 1 and -0.659 (inactive), respectively.
As to `COC(=O)Cn1c(C(=O)N(C)C)cc2c1C[C@H]1CN(C(=O)c3ccccc3)[C@@](Cc3ccc(OC)cc3)(C(=O)OC)[C@@H]21`, the composite z-score is 0.817 in assay [1]; 0.845 in [2]; 0.263 in assay [3]; 0.605 in assay [4]; 0.371 in [5]; -0.159 in assay [6]. The composite z-score was -0.351 in the assay with Lefty1 and 0.86 in assay [8]. For the same molecule, the z-score was 0.834 in assay [7] and 0.923 (inactive) in assay [9].
In the case of `O=C1OCCC=C[C@H]2OC34C=CCN(c5ccc(Cl)cc5)C(=O)[C@H]3N(CCO)C(=O)[C@@H]4C12` (stereo not given in full), the composite z-score in [1] is -0.656; in assay [2], -0.574; in assay [3] it was -0.732; in [4], -0.262; in assay [5], -0.367; in assay [6], -1.14. Moreover, the composite z-score in the assay with Lefty1 is -0.837; in assay [8] it was -0.524. The results for the z-score in [7] and in [9] were -0.0109 and -0.381 (inactive), respectively.
Consider `CN(C)CCCCNC(=O)[C@H]1C[C@H]2C(=O)N[C@@H](Cc3ccccc3)C(=O)N2[C@H]1c1cccc(OCCO)c1`, for which the composite z-score in [1] was 0.807; in [2] it was -0.562; in [3], -0.0598; in assay [4], -0.205; in [5] it was 1.21; in [6], 0.694. Besides, the composite z-score is 0.365 with Lefty1 and -0.0282 in assay [8]. Also, the z-score in assay [7] is -0.0938; in [9], 0.801 (inactive).
Take `CC(C)=CCN(C(=O)C#Cc1ccccc1)[C@H](CO)c1ccccc1`: the composite z-score was 0.326 in [1]; 0.419 in assay [2]; -0.0317 in [3]; 0.237 in assay [4]; 0.653 in assay [5]; 0.766 in [6]. In addition, the composite z-score with Lefty1 amounted to 0.743; in assay [8] it was 0.146. Moreover, the results for the z-score in assay [7] and in assay [9] were -0.842 and 0.265 (inactive), respectively.
